Only some compounds are listed: those with a hit (about 6% of all), similar ones and a draw of the others.
Tau fluor counter: Counterscreen qHTS for Inhibitors of Tau Fibril Formation, Fluorescence Polarization. Potency, µM (highest dose often 57.7 µM). tau K18 P301L Alexa594 fluorescence, heparin fibrillization. 280,000 tested, 0.93% active. AID 1463, 2008; note: nearly all actives have a fitted effect of over 55% in size
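Human tau K18 P301L (15 uM unlabeled, 0.24 uM Alexa 594-labeled) in 100 mM sodium acetate pH 7 with 20 uM heparin, 6 hr at 37 C. ThT 30 uM added, 1 hr ambient; Alexa 594 FP and total fluorescence read at 555/632 nm.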
Sfp inh: qHTS Assay for Inhibitors of Bacillus subtilis Sfp phosphopantetheinyl transferase (PPTase). Potency, µM, usual class: inhibitors. 310,000 tested, 3.5% active. 4'-phosphopantetheinyl transferase ffp (Bacillus subtilis), Q9F4F7. Biochemical Sfp PPTase activity, qHTS. AID 1490, 2009;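 note: the enzyme is Sfp with the accession as filed and its product quenches rhodamine fluorescence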
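Sfp 15 nM + cpd, 15 min RT; start w/ rhodamine-CoA 5 uM, BHQ-2-YbbR 12.5 uM (final); 50 mM Hepes pH 7.6, 10 mM MgCl2, 0.01% NP-40, 0.01% BSA; read 525/598 nm at 0 and 30 min.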
VDR inhibitor: Inhibitors of the vitamin D receptor (VDR): qHTS | Potency, µM, hits mostly inhibitors | 400,000 tested, 0.93% active | Vitamin D3 receptor (Homo sapiens), P11473 | VDR-SRC2-3 peptide fluorescence polarization, 2 h
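Reagent solutions, kept cold and dark, are dispensed first; compounds are then pinned in at 23 nl, plates briefly spun, and incubated 2 h at ambient temperature. Inhibition of VDR–SRC2-3 peptide binding is read by fluorescence polarization.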
PLK1 PBD inh: qHTS for Inhibitors of PLK1-PDB (polo-like kinase 1 - polo-box domain): Primary Screen. Serine/threonine-protein kinase PLK1 (Homo sapiens), P53350. Plk1 PBD binding of FITC phosphopeptide, fluorescence polarization. Potency, µM, usual class: inhibitors. 360,000 tested, 2.8% active. AID 720504, 2013; note: series mostly up to about 57 µM; nearly all actives have a fitted effect of over 65% in size
Target sequence (P53350 whole entry, looked up, the tested form may be a part): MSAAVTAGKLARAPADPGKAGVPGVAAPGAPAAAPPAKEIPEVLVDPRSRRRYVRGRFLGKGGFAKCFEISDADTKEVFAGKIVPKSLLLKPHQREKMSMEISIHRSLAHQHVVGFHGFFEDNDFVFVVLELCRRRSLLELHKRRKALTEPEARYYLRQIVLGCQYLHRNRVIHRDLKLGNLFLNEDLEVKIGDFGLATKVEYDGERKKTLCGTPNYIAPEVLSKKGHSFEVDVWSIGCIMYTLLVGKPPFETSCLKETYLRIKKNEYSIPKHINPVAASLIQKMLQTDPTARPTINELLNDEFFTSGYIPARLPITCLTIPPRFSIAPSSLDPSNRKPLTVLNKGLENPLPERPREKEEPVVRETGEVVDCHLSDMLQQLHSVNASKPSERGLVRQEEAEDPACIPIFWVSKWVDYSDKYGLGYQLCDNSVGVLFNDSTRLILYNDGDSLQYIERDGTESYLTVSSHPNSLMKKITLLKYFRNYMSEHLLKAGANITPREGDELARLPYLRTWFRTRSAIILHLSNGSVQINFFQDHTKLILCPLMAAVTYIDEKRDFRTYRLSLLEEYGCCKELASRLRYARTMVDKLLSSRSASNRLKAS
Tau ThT inhib: qHTS for Inhibitors of Tau Fibril Formation, Thioflavin T Binding. Microtubule-associated protein tau (Homo sapiens), P10636. recombinant tau K18 P301L, heparin-induced fibrillization, ThT fluorescence. Potency, µM (top dose mostly 57.4 µM), usual class: inhibitors. 270,000 tested, 2.1% active. AID 1460, 2008; note: nearly all actives have a fitted effect of over 55% in size
Target sequence (P10636 561-689 P618L limits assumed): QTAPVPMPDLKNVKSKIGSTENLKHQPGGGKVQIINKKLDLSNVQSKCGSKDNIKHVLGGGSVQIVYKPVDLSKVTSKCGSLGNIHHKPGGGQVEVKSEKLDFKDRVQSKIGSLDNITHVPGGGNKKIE
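Using a mix of unlabeled (15 uM) and Alexa 594-labeled (0.24 uM) tau K18 P301L, heparin-triggered fibrillization over 6 hr at 37 C was scored by ThT fluorescence.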
Tau fibril FP: qHTS for Inhibitors of Tau Fibril Formation, Fluorescence Polarization; Microtubule-associated protein tau (Homo sapiens), P10636; K18 P301L tau heparin fibrillization, Alexa594 FP, 6 h; Potency, µM (top dose mostly 57.7 µM), most hits filed as inhibitors; 280,000 tested, 0.39% active; note: nearly all actives have a fitted effect of over 55% in size
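Read-out: fluorescence polarization of Alexa 594-labeled tau (0.24 uM), 555 nm excitation, 632 nm emission. Mixtures held 15 uM unlabeled K18 P301L, compound and 20 uM heparin, pH 7 acetate buffer, incubated 6 hr at 37 C.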
Hits are given with their value; . = inactive; ? = inconclusive; / = no result shown; ! = not confirmed by another sample; [ ] = remark or other dose. Calls come from the whole dose curve; as a rule, active = well fitted curve in the direction sought with a large enough effect; inconclusive = small, poorly fitted or top-dose-only effect, or another doubt; inactive = no such curve, though single readings can be large; an effect the other way counts as inactive or inconclusive.

SMILES | Tau fluor counter | Sfp inh | VDR inhibitor | PLK1 PBD inh | Tau ThT inhib | Tau fibril FP
O=C(NCc1ccccc1)c1ccc2nccnc2c1 | . | . | . | . | . | .
O=C(NN1C(=O)CSC1=S)c1cccnc1 | . | 56µM | . | . | / | .
CC(=O)C1=C(C)NC(SCC(=O)Nc2nccs2)=C(C#N)C1c1ccccc1Cl (stereo not given) | . | . | . | . | . | .
CCn1cc(S(=O)(=O)c2ccc(OC)cc2)c(=O)c2cc(F)c(N3CCC(C)CC3)cc21 | . | / | . | / | . | .
COc1ccccc1-c1c(C)nn2c(-c3ccccc3)cc(-c3ccccc3)nc12 | . | / | . | / | . | ?
COC(=O)CN1C(=O)C(C)(C)c2cc(S(=O)(=O)Nc3ccc(Br)cc3F)ccc21 | . | / | . | / | . | .
COc1cc(/C=C/C(=O)c2c(O)ccc3c(C)cc(=O)oc23)ccc1O | . | . | . | . | 16µM | .
[O-]C(=C(C(=S)Nc1cccc2ccccc12)[n+]1ccccc1)c1ccc2c(c1)OCCO2 | / | / | . | ? | / | /
CC(C)(C)OC(=O)N1C[C@H](O)C[C@H]1C(=O)OCC(=O)c1ccc([N+](=O)[O-])cc1 | / | . | ? | 21.2µM | / | /
N#Cc1ccc(CN2CC[C@@]3(CCCN(S(=O)(=O)c4ccccc4)C3)C2)cc1 | / | . | ? | / | / | /
CCN(Cc1nc(-c2ccc(OC)cc2)oc1C)S(=O)(=O)c1ccc(C)cc1 | . | / | . | / | . | .
CC(=O)OCC1=C(C(=O)OC(C)(C)C)N2C(=O)[C@@H](NC(=O)Cc3ccccc3)[C@H]2SC1 | / | / | ? | 17µM | / | /
CCCCOc1ccc(C2OC34CCCCC3C(C#N)(C#N)C2(C#N)C(=N)O4)cc1 (stereo not given) | . | . | ? | 21µM | . | .
Cc1cc(NC(=O)c2cc(-c3ccco3)on2)nn1Cc1ccc(Cl)cc1 | . | 17.8µM | . | . | . | .
C[C@@H]1CN([C@@H](C)CO)C(=O)c2ccccc2-c2ccccc2CO[C@@H]1CN(C)S(=O)(=O)c1ccc(C(F)(F)F)cc1 | / | / | / | . | / | /
O=[N+]([O-])c1ccc(N2CCCCC2)cc1N1CCOCC1 | . | . | . | . | ? | .
CCOC(=O)n1c(=O)n(Cc2cccc(C)c2)c2ccccc21 | . | . | ? | 11.9µM | . | .
O=C(O)c1ccccc1N/N=C\c1ccnc2ccccc12 | . | . | . | . | 5µM | .
CSc1nnc2n(C3CCCCC3)c(=O)c3c4c(sc3n12)CCCC4 | . | . | / | / | . | .
CNC(=O)CCCc1nc(-c2ccccc2Cl)no1 | . | . | . | 24µM | . | .
O=S(=O)(Nc1ncccn1)c1ccccc1 | / | . | ? | 24µM | / | /
O=C(NCCc1ccccc1)NC1CCCCC1 | . | . | . | . | . | .
Cc1ccc(N=C2NC(=O)/C(=C/c3cccn3C)S2)cc1C | . | . | . | . | ? | .
CC(C)Oc1cccc(C(=O)NC(=S)Nc2ccc(N3CCN(C)CC3)cc2)c1 | ? | 71µM | . | . | ? | ?
COc1ccc(CC(=O)Nc2sc3c(c2C(=O)Nc2cccc(C)c2)CCCCC3)cc1 | . | / | . | / | . | .
SMILES | Tau fluor counter | Sfp inh | VDR inhibitor | PLK1 PBD inh | Tau ThT inhib | Tau fibril FP
CCOc1ccc(CNC(=O)c2ccc(Sc3ccc(C)cc3)c(N)c2)cc1OC | ? | / | . | / | . | .
CC1CCN(C(=O)CSc2nnc3c(n2)[nH]c2ccccc23)CC1 | / | . | . | . | / | /
CN1CCc2c(sc(/N=C/c3c[nH]c4ccccc34)c2C#N)C1 | ? | ? | . | . | 14µM | ?
CC(C)(C)c1ccc(C(=O)NC(=S)NCc2ccco2)cc1 | / | . | . | . | / | /
CC1=C(C(=O)Nc2ccccc2)C(c2ccc(Cl)cc2)n2c(s/c(=C/c3cccc(OCC(=O)O)c3)c2=O)=N1 (stereo not given) | . | 50µM | ? | ? | . | .
CCOC(=O)c1cc(C#N)c(SCC(=O)c2cc(C#N)c(SC)nc2C)[nH]c1=O | . | 32µM | ? | ? | ? | .
COC(CNC(=O)c1cc(C)nn1-c1ccccc1)OC | . | . | . | 23.8µM | . | .
NS(=O)(=O)c1ccc(-c2ccc(/C=C3\NC(=S)NC3=O)o2)cc1 | / | 5.62µM | 79.4µM | ? | / | /
CCOC(=O)C1=CCN(S(=O)(=O)c2ccccc2Br)C1c1cccc(F)c1 (stereo not given) | / | / | / | . | / | /
Nc1cc(N)cc(C(=O)c2ccccc2)c1 | / | / | / | . | / | /
CCC1CO/C(=C(\C(Cl)=C(Cl)Cl)[N+](=O)[O-])N1 (stereo not given) | . | . | . | ? | 35µM | ?
COc1ccc(/C(C)=N/NC(=O)c2ccc(N(C)C)cc2)cc1 | . | . | . | . | ? | .
CCN(CC)CCN1C(=O)C(O)=C(C(=O)c2cccs2)C1c1ccccn1 (stereo not given) | . | 56.2µM | . | . | ? | .
Cc1ccccc1OCC(=O)NC(=S)Nc1ccc2c3c(cccc13)CC2 | . | . | . | 2.99µM | . | .
Cc1cc(N2CCCC2)ccc1/C=N/n1cnnc1 | . | . | . | . | 7.1µM | .
O=C(O)CCc1ccc(-c2cccs2)n1CCc1ccccc1 | . | 20µM | . | . | ? | .
COc1cc(/C=C2\SC(N)=NC2=O)cc(OC)c1 | / | . | ? | 13µM | / | /
ON=Cc1ccnc2ccccc12 | / | / | / | . | / | /
O=C1OCCC1Sc1nnc(-c2ccc(O)cc2)o1 (stereo not given) | . | . | . | 27µM | . | .
CC(C)(O)C(=O)N=Nc1c(O)[nH]c2ccccc12 | . | . | . | . | . | .
Cc1ccc(C(=O)COC(=O)C(CC(C)C)NC(=O)C2CCC(C)CC2)cc1 (stereo not given) | . | / | . | / | . | .
COc1ccc(CCNC(=O)c2cc(Nc3ccccc3)nc3ccccc23)cc1OC | ? | / | . | / | . | ?
CSc1nnc(Cn2c(=O)sc3ccccc32)n1-c1ccccc1C | / | / | 50µM | 19µM | / | /
Cc1ccc(CN(Cc2ccccc2)C(=S)NCC(=O)NCc2cccnc2)o1 | . | 25.1µM | . | ? | . | .
O=C1Nc2ccc(Br)cc2C1=C1CCCCC1 | / | . | . | . | / | /
FC(F)(F)c1cnc(-c2cnc3c(-c4ccc(Cl)cc4)cnn3c2)c(Cl)c1 | . | . | . | . | . | .
CCS(=O)(=O)c1ccc(O)c(NC(=O)/C=C/c2ccc(Cl)cc2)c1 | . | . | . | . | ? | .
O=C1c2ccccc2C(=O)N1c1ccc(S(=O)(=O)N2CCOCC2)cc1 | / | / | . | / | / | /
